Shown are actives, neighbours in structure and some others; about 2.8% of the full set was active somewhere.
WRN helicase inh-1 – blocks human WRN helicase; Q14191; WRN helicase unwinding, fluorescent forked duplex, kinetic; Potency, µM (series often up to 114 µM), for the others: at the top dose activity change, negative = inhibition, usual class: inhibitors; hit rate 0.46% among 360,000; also: potency is read from the fitted curve at half-maximal effect; % is scaled to controls: 0 for no effect and ±100 for the full control effect; nearly all actives have a fitted effect of over 55% in size
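WRN at 20 nM final preincubated with compound 15 min at room temperature; reaction started with 100 nM fluorophore/quencher forked duplex oligonucleotide and 2 mM ATP final. Unwinding followed kinetically by red fluorescence (ex 525, em 598 nm).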
Pol kappa inh-1 – blocks human DNA polymerase kappa activity; Potency, µM (series often up to 107 µM), for the others: at the top dose activity, negative = inhibition, actives largely listed as inhibitors; AID 588579; Q9UBT6; hit rate 0.53% among 400,000; purified Pol kappa, fluorescent DNA synthesis assay, 10 min; also: potency is read from the fitted curve at half-maximal effect; % is scaled to controls: 0 for no effect and ±100 for the full control effect
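50 nM final substrate added after 15 min RT preincubation of 10 nM Pol kappa with compound; fluorescence read at 0 and 10 min.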
PI5P4Ka inh – inhibitors of human PI5P4K alpha. PI5P4Kalpha enzyme, ADP-Glo luminescence, 60 min; hits give low values. max response, %. hit rate 1.2% among 330,000. AID 652105; active = max response of -50% or lower; inconclusive = between -30% and -50%; inactive = -30% or higher; also: value at the top dose of about 77 µM; % is scaled to controls: 0 for no effect and ±100 for the full control effect
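PI5P4Kalpha ADP-Glo assay; 5 microM ATP final; 60 min RT reaction; HEPES pH 7.4/EGTA/CHAPS, 5% DMSO; controls lacking substrate or enzyme; luminescent end-point.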
Pol eta inh-1 – DNA polymerase eta (human) inhibition. Potency, µM (highest dose often 114 µM), for inactives: top-dose activity change, negative = inhibition, most hits filed as inhibitors. AID 588591. recombinant Pol eta, fluorescent DNA replication assay. Q9Y253. hit rate 1.2% among 390,000; also: potency is read from the fitted curve at half-maximal effect; % is scaled to controls: 0 for no effect and ±100 for the full control effect
Target sequence (Q9Y253 whole entry, looked up): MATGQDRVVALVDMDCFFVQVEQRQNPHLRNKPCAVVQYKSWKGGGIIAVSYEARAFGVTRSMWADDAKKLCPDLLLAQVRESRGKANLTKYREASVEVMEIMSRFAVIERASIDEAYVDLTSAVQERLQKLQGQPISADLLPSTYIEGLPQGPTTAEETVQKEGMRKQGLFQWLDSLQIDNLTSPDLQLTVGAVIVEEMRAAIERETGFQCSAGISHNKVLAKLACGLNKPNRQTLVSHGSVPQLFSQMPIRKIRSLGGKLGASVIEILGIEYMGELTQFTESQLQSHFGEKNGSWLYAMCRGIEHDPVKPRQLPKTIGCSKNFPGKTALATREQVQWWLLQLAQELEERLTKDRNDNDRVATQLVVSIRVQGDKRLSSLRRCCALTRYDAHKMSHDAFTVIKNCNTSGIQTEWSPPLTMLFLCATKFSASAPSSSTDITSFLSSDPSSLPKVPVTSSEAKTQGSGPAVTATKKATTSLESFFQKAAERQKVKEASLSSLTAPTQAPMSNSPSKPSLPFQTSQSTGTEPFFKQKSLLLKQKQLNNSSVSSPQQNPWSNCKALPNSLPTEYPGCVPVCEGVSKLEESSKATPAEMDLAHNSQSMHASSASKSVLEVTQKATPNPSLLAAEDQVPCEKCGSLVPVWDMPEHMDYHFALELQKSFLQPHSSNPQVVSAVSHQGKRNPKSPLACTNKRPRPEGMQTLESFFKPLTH
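Pol eta (10 nM) was preincubated with compounds for 15 min at room temperature, after which fluorescent replication substrate (50 nM final) was added to start the reaction. Fluorescence was read kinetically at 0 and 10 min.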
Pol iota inh – inhibitors of human DNA polymerase iota. Pol iota fluorescent replication assay, 10 min. Potency, µM (top dose mostly 115 µM), without a hit: at the top dose activity, negative = inhibition, most hits filed as inhibitors. hit rate 1% among 390,000; also: potency is read from the fitted curve at half-maximal effect
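Fluorescent replication assay read twice, at 0 min and 10 min after adding 50 nM (final) substrate. Enzyme (10 nM) and compounds were first incubated 15 min at room temperature; enzyme-free buffer wells were negative controls.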
POLB inh – inhibitors of human DNA polymerase beta; P06746; Potency, µM (titrated, usually from 114 µM), inactives show at the highest dose activity change, negative = inhibition, actives largely listed as inhibitors; hit rate 1.3% among 340,000; Pol beta primer extension/strand displacement, fluorescence kinetic; also: potency is read from the fitted curve at half-maximal effect; % is scaled to controls: 0 for no effect and ±100 for the full control effect
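Kinetic readout of DNA synthesis with strand displacement by Pol beta. Compound and 10 nM enzyme sit 15 min at room temperature; 50 nM substrate starts the reaction, read immediately and at 10 min.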
Pol kappa inh-2 – confirmation of human DNA polymerase kappa inhibitors | purified Pol-kappa, fluorescent strand-displacement substrate | Potency, µM, actives largely listed as inhibitors | shares compounds with Pol eta inh-1 | hit rate 76% among 920; also: potency is read from the fitted curve at half-maximal effect
Pol eta inh-2 – Pol eta (human) inhibition, cherry-pick confirmation | shares compounds with Pol eta inh-1 | Pol eta primer extension, TAMRA/BHQ fluorescence, 10 min | Potency, µM, actives largely listed as inhibitors | hit rate 64% among 2,600 | AID 720502; also: potency is read from the fitted curve at half-maximal effect
WRN helicase inh-2 – WRN helicase inhibition, cherry-pick retest; shares compounds with WRN helicase inh-1; WRN helicase DNA unwinding, fluorescence kinetic; Potency, µM (doses to about 57.1 µM), inactives show top-dose activity, negative = inhibition, usual class: inhibitors; hit rate 63% among 610; also: potency is read from the fitted curve at half-maximal effect; nearly all actives have a fitted effect of over 65% in size
TO displacement – binds DNA, flagged in WRN inhibitor counterscreen; shares compounds with WRN helicase inh-1; thiazole orange DNA binding displacement, fluorescence; Potency, µM (highest dose often 57.1 µM), inactives show at the top dose activity change, negative = inhibition, actives largely listed as inhibitors; hit rate 10% among 610; AID 720499;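 also: drop in dye fluorescence marks compound binding to DNA; potency is read from the fitted curve at half-maximal effect; % is scaled to controls: 0 for no effect and ±100 for the full control effect; nearly all actives have a fitted effect of over 60% in size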
BLM helicase inh – counter-screen for WRN helicase inhibitors: human BLM helicase inhibition; shares compounds with WRN helicase inh-1; Recombinant BLM helicase DNA unwinding, red fluorescence; Potency, µM (doses to about 57.1 µM), without a hit: at the top dose activity change, negative = inhibition, hits mostly inhibitors; hit rate 60% among 610; AID 720503; also: potency is read from the fitted curve at half-maximal effect; nearly all actives have a fitted effect of over 60% in size
ADP-Glo counter – ADP-Glo luciferase interference, PI5P4K counter-screen | ADP-Glo detection counter-screen, luciferase luminescence, no enzyme | shares compounds with PI5P4Ka inh | Potency, µM (titrated, usually from 76.9 µM), for the others: top-dose activity change, negative = inhibition, actives largely listed as inhibitors | AID 743285 | 1,100 tested, under 10 active
Starred values were filed as active, the others as inactive; i = inactive; ? = inconclusive; / = not tested or not shown; [ ] = dose if it differs, or a comment. Unless noted, calls follow the shape of the dose curve; as a rule, active = well fitted curve in the direction sought with a large enough effect; inconclusive = small, poorly fitted or top-dose-only effect, or another doubt; inactive = no such curve, though single readings can be large; an effect the other way counts as inactive or inconclusive.

SMILES | WRN helicase inh-1 | Pol kappa inh-1 | PI5P4Ka inh | Pol eta inh-1 | Pol iota inh | POLB inh | Pol eta inh-2 | ADP-Glo counter | others
Cc1ccc2c(CC(=O)OCC(=O)N(CC(C)C)c3c(N)n(Cc4ccccc4)c(=O)[nH]c3=O)coc2c1 | -35% | ? | -59* | 20µM* | 25µM* | / | 38* | -1%
COc1cccc(C(=O)Nc2cccc(C(=O)NC3=NN(c4c(Cl)cc(Cl)cc4Cl)C(=O)C3)c2)c1 | ? | 22µM* | -58* | 40µM* | ? | 14µM* | 76* | 3% | WRN helicase inh-2=?;TO displacement=?;BLM helicase inh=?
COc1ccc(-c2nc(SCC(=O)Nc3ccc4c(c3)OCCO4)c(-c3ccc(F)cc3)[nH]2)cc1OC | / | 45% | / | -24% | i | 3% | / | /
C(#Cc1ccccc1)C[N+]1(CC#Cc2ccccc2)CCCC1 | 1% | 0% | -6 | 1% | 24% | 47% | / | /
Cc1cccc(Nc2nc(NCc3ccco3)c3ccccc3n2)c1 | ? | -2% | / | -11% | -1% | 5% | / | 2%
C=CCn1c(C)cc(C(=O)COC(=O)c2ccc(N)c([N+](=O)[O-])c2)c1C | -9% | -3% | -4 | ? | 12% | ? | / | /
CC(=O)NN1C(=O)/C(=C/c2ccc(Br)o2)SC1=S | 50µM* | 7.9µM* | ? | 4µM* | 2.5µM* | ? | ? | / | WRN helicase inh-2=-20%;TO displacement=2%;BLM helicase inh=-20%
Nc1ccc(S(=O)(=O)c2cc(O)c3ccccc3c2O)cc1 | 28µM* | -16% | -78* | 40µM* | ? | / | ? | / | Pol kappa inh-2=84*;WRN helicase inh-2=24µM*;TO displacement=24µM*;BLM helicase inh=22µM*
Cc1ccc(NCC(=O)Nc2ccc(Br)cc2)cc1C | 0% | -13% | -3 | -27% | -24% | -2% | / | 6%
O=C(O)c1cc(-c2ccc(-c3c(-c4ccc5c(c4)OCO5)noc3-c3ccsc3)cc2)nc2ccccc12 | ? | -30% | -71* | 79µM* | ? | -15% | / | 0% | Pol kappa inh-2=?
NC(=O)COc1ccc(/C=C2\C(=O)ON=C2c2ccccc2)cc1 | 40µM* | 3% | ? | 5% | 20% | / | / | / | WRN helicase inh-2=19µM*;TO displacement=?;BLM helicase inh=?
COc1cc([N+](=O)[O-])cc(/C=C2/SC(=S)N(Cc3ccccc3)C2=O)c1O | 2.7µM* | -20% | -71* | ? | 14µM* | 18µM* | 43* | / | Pol kappa inh-2=19*;WRN helicase inh-2=7.6µM*;TO displacement=14µM*;BLM helicase inh=5.4µM*
O=C(CSc1cn(CCNC(=O)c2cccc(C(F)(F)F)c2)c2ccccc12)Nc1ccc2c(c1)OCCO2 | / | -29% | / | -27% | ? | 0% | / | /
CCCN1C(=O)/C(=C\C=C2\N(CC)c3ccccc3C2(C)C)SC1=S | 4.2µM* | -16% | 1 | ? | ? | -14% | / | / | Pol kappa inh-2=53*;WRN helicase inh-2=14µM*;TO displacement=i;BLM helicase inh=11µM*
O=C(N/N=C1/C(=O)c2cccc3cccc1c23)c1ccc(Cl)cc1 | 16µM* | -42% | -20 | 8.9µM* | 49% | ? | ? | / | WRN helicase inh-2=6.1µM*;TO displacement=19µM*;BLM helicase inh=2.2µM*
O=C(Cc1ccc2ccccc2c1)NO | / | -2% | / | / | 11% | / | / | /
CN(c1ccccc1C(=O)O)S(=O)(=O)c1ccc2c3c(cccc13)C(=O)N2 | ? | 79µM* | -56* | 13µM* | ? | 13µM* | ? | -3%
Cc1ccc(NC(=O)C2(c3ccccc3)CCOCC2)c([N+](=O)[O-])c1 | 16% | -5% | 1 | -5% | 36% | 28% | / | /
COc1ccc(C(=O)OCC(=O)c2cc(OC)ccc2OC)c(OC)c1 | -14% | -15% | 0 | -22% | 36% | 14% | / | /
COc1cc(/C=C2\SC(=S)N(Nc3ncc(C(F)(F)F)cc3Cl)C2=O)ccc1O | 32µM* | -34% | -22 | ? | 14µM* | 14µM* | / | / | Pol kappa inh-2=?;WRN helicase inh-2=7.6µM*;TO displacement=-25%;BLM helicase inh=6.1µM*
COc1cccc(CNC(=O)CN2c3cccc4cccc(c34)S2(=O)=O)c1 | -10%[11.6 µM] | ? | -65* | 14µM* | 45µM* | / | ? | -7%
COCc1cc(=O)n2[nH]c(N)nc2n1 | -1% | -17% | -1 | ? | -4% | 1% | / | /
N#Cc1c(NC(=O)CCC(=O)O)sc2c1CCCC2 | 0% | -18% | -1 | -9% | 8% | 0% | / | /
COc1ccc2oc(C(=O)Nc3ccc(N4CCOCC4)cc3)c(C)c2c1 | ? | ? | -68* | 13µM* | ? | / | 38* | -1%

Screening data as filed in PubChem BioAssay.
